Experimental data from PubChem BioAssay.
Calls of active or inactive are those of the source. Unless noted, no rule for the calls is given here.

What was measured:
[1] = HepG2 liver cancer cell viability effects, profiling panel, resazurin fluorescence, 24 h, PK04 Diversity Set (AID 1172); conditions: higher = more signal; also: test concentration not given here
[2] = basal S. cerevisiae growth modulation, no modifier, primary screen, OD600, strain BY4716, 24 h, basal condition (AID 1173); conditions: OD600, 24 h, higher = more signal, called active from +8 up or from −8 down
[3] = MM1S myeloma cell viability, profiling panel, resazurin fluorescence, basal, 24 h, PK04 Diversity Set (AID 1174); conditions: higher = more signal, called active from +8 up or from −8 down;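 also: MM1S multiple myeloma cell line; test concentration not given here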
[4] = biological target: Dihydroorotate dehydrogenase (quinone), mitochondrial (Plasmodium falciparum (isolate 3D7)) (UniProt Q08210); test: PfDHODH enzyme inhibitors, primary screen, biochemical, C-terminal His tag, absorbance 600 nm (AID 1175); conditions: DCIP absorbance 600 nm, higher = more signal, called active from +8 up or from −8 down;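 also: recombinant parasite enzyme with a five histidine tag at its C terminus; test concentration not given here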
Chain of Dihydroorotate dehydrogenase (quinone), mitochondrial (Plasmodium falciparum (isolate 3D7)) (Q08210 whole entry, looked up): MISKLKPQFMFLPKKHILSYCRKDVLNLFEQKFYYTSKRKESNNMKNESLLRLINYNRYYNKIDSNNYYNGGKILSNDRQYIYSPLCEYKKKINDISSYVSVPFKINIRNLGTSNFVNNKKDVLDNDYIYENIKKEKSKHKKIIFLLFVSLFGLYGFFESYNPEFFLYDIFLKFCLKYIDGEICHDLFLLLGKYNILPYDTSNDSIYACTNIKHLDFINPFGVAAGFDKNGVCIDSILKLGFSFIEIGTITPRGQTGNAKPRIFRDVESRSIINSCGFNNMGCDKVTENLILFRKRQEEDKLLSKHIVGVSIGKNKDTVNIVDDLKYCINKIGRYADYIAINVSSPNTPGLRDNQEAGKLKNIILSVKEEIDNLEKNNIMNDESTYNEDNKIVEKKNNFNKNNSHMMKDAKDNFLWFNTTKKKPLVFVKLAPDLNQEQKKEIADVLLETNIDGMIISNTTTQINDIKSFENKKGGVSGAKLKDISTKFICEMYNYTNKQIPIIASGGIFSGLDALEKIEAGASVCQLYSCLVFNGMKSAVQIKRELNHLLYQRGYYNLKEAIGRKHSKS

[5] = P. aeruginosa biofilm formation inhibitors, primary screen, strain PAO1, LB-PBS medium, absorbance 600 nm (AID 1176); also: test concentration not given here; conditions: P. aeruginosa PAO1 growth/biofilm, A600, 12 h; higher = more signal
[6] = S. cerevisiae RM11-1a growth modifiers, primary screen, strain RM11-1a, OD600, basal, 24 h (AID 1177); conditions: OD600, 24 h, higher = more signal, called active from +8 up or from −8 down;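 also: cultures grown under basal conditions with no added stressor; test concentration not given here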
[7] = E. coli acrAB mutant growth effects, primary screen, E. coli filamentation inducers, strain DRC39, OD650, 24 h (AID 1178); conditions: higher = more signal, called active from +8 up or from −8 down;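 also: growth measured as culture turbidity by optical density at 650 nm; test concentration not given here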
[8] = E. coli acrAB mutant growth effects, primary screen, E. coli filamentation inducers, strain DRC39, OD650, 48 h (AID 1179);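 also: screen aims at cell division blockers that make cells filament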; conditions: E. coli DRC39 delta-acrAB growth, higher = more signal, called active from +8 up or from −8 down
[9] = RPMI8226 myeloma cell viability, profiling panel, resazurin fluorescence, basal, 24 h, PK04 Diversity Set (AID 1180); conditions: higher = more signal;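 also: RPMI8826 multiple myeloma cell line at 5000 cells per well; test concentration not given here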
[10] = biological target: E3 ubiquitin-protein ligase XIAP (Homo sapiens) (UniProt P98170); test: XIAP binders, primary screen, biophysical, small-molecule microarray, fluorescence 635 nm (AID 1181); conditions: small-molecule microarray binding, higher = more signal;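 also: score merges 667 nm emission and signal to noise over triplicate slides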
Chain of E3 ubiquitin-protein ligase XIAP (Homo sapiens) (P98170 whole entry, looked up): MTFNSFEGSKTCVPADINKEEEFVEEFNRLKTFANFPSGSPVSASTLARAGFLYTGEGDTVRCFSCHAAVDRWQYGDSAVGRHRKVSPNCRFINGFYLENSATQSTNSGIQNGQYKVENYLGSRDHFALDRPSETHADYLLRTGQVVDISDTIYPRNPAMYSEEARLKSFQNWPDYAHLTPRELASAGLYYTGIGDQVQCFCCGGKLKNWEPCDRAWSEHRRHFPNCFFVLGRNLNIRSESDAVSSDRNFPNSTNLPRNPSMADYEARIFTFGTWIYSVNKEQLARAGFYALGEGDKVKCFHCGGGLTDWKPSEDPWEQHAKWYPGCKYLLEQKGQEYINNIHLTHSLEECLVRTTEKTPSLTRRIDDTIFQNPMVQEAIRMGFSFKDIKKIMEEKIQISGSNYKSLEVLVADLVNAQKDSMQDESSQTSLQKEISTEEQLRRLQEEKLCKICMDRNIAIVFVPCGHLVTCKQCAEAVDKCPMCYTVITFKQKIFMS

| SMILES | z-score [1] | z-score [2] | z-score [3] | composite z-score [4] | z-score [5] | z-score [6] | z-score [7] | z-score [8] | z-score [9] | composite z-score [10] |
| --- | --- | --- | --- | --- | --- | --- | --- | --- | --- | --- |
| CCCC=C(CCC)[C@@H](NC(=O)c1ccc(C(=O)OC)cc1)c1ccc(C(=O)OC)cc1 | -0.179 | 1.24 (inactive) | -0.64 (inactive) | 0.138 (inactive) | 1.1 (inactive) | 1.55 (inactive) | -1.1 (inactive) | -0.486 (inactive) | -0.358 | 0.0627 |
| COC(=O)C1=CC(c2ccc(CO)cc2)=CC(C2CC2)N(Cc2cc3c(cc2Br)OCO3)C=C1C(=O)OC (stereo not given) | -0.0995 | -3.02 (inactive) | -1.42 (inactive) | -4.43 (inactive) | 0.158 (inactive) | -0.069 (inactive) | 0.164 (inactive) | -0.0391 (inactive) | -1.25 | 0.172 |
| CN1C2C=C(c3ccc(CO)cc3)C(C3C(=O)N(C(N)=O)C(=O)C32)C1C1CC1 (stereo not given) | -0.41 | 1.31 (inactive) | -0.611 (inactive) | 0.437 (inactive) | 0.354 (inactive) | 0.718 (inactive) | 0.0605 (inactive) | 0.213 (inactive) | -0.641 | -0.0745 |
| Cc1ccc(S[C@]2(C(=O)NCC(C)C)CC(=O)N(C(C)C)[C@@H]2c2ccc(CO)cc2I)cc1 | -0.16 | -2.09 (inactive) | -1.52 (inactive) | -0.332 (inactive) | -0.288 (inactive) | -0.91 (inactive) | 0.485 (inactive) | -0.117 (inactive) | -1.8 | -0.128 |
| CCCCC(=C=CC[C@@H](O)c1ccccc1OCCO)C[C@@H](O)c1ccccn1 | 0.687 | -1.72 (inactive) | 0.538 (inactive) | -7.64 (inactive) | 0.354 (inactive) | -0.506 (inactive) | 1.04 (inactive) | 0.52 (inactive) | 0.805 | -0.287 |
| C=CC[C@]1(C(=O)NCCN2CCOCC2)N=C(c2ccc(OCCCO)cc2)O[C@H]1c1ccccc1 | 0.543 | -0.916 (inactive) | 0.635 (inactive) | 0.507 (inactive) | 0.509 (inactive) | -0.548 (inactive) | -0.0082 (inactive) | -0.864 (inactive) | 0.749 | -0.0351 |
| [N-]=[N+]=NCc1ccccc1[C@H]1OC(c2ccc(OCCCO)cc2)=N[C@@]1(CCS(=O)(=O)c1ccccc1)C(=O)O | 0.086 | -1.04 (inactive) | -0.389 (inactive) | -1.14 (inactive) | -0.0304 (inactive) | -0.81 (inactive) | -0.589 (inactive) | -0.336 (inactive) | 0.0678 | 0.273 |
| C=C(COC)C(=O)CC[C@H](OC(C)=O)c1ccccc1OCCO | -0.812 | -0.86 (inactive) | -2.03 (inactive) | -1.56 (inactive) | -0.435 (inactive) | -0.0727 (inactive) | 0.732 (inactive) | 0.373 (inactive) | -2.37 | 0.0153 |
| CC[C@H]1C2=C3C(CC[C@H]4C(OCc5ccc(F)cc5C(F)(F)F)OC[C@](C)([C@@H]34)N(C(=O)OC(C)(C)C)C2)C(COC(C)=O)C1COC(C)=O (stereo not given in full) | -0.409 | 0.249 (inactive) | -1.04 (inactive) | -0.804 (inactive) | 0.523 (inactive) | 0.348 (inactive) | -1.26 (inactive) | -0.539 (inactive) | -0.866 | 0.48 |
| CC(C)(C)OC(=O)N1[C@@H](C=C(Br)Br)COC1(C)C | 0.373 | -4.13 (inactive) | 0.0757 (inactive) | -1.74 (inactive) | -0.677 (inactive) | -1.65 (inactive) | 0.559 (inactive) | 0.6 (inactive) | -0.673 | 0.0335 |
| O=C1O[C@H](c2ccccc2)[C@H](c2ccccc2)N2[C@H]1[C@@H](C(=O)O)[C@]1(C(=O)Nc3ccccc31)[C@H]2c1ccc(OCCO)cc1 | 0.0019 | -0.302 (inactive) | -0.0917 (inactive) | -0.652 (inactive) | 0.0485 (inactive) | -0.785 (inactive) | -0.545 (inactive) | -0.858 (inactive) | 1.16 | 0.18 |
| COC(=O)C(CC#Cc1ccc2c(c1)[C@]1(C(=O)N2)[C@H](c2ccc(OCCO)cc2)N2[C@H](c3ccccc3)[C@H](c3ccccc3)OC(=O)[C@H]2[C@@H]1C(N)=O)C(=O)OC | -0.156 | 1.17 (inactive) | -0.551 (inactive) | -1.24 (inactive) | 2.88 (inactive) | 2.32 (inactive) | 0.448 (inactive) | 0.287 (inactive) | -1.43 | 0.13 |
